The target in the first test is BCL7A. In words: pooled miR-30 sensor sort-seq; sequence = guide strand. Particulars: shRNA.
With TAGTAGTTCTGTTCGCACCCAA, the sensor-assay potency score (higher = more potent) came to 0.392. The same measure, in the same setting: under TACAGCAGCAACACAAATGGAA stands -0.286; under TTCATCGAATGTTCCATCGAGG, -0.362. TTTAAGACAGAAACCTTTCGGC had a sensor-assay potency score (higher = more potent) of 0.668. Same read-out and setting: next, TGAGCCACACTTCTCGTCCTTG: -0.721. Still for that read-out and setting: under TAGGGATGTGTCACCAACGGTC stands -0.791. Sequence ATTCTGACCACTGCGATCCTGC gave a sensor-assay potency score (higher = more potent) of -0.637.

Sequence TTTTGCAGTCTTGTCATTCTGC showed a sensor-assay potency score (higher = more potent) of 0.59. Same read-out and setting: next, TTGTACAAACCATATCTACTGA: -0.0617.

Consider TTGTTTTTGTCATCAACCTTGG, for which the sensor-assay potency score (higher = more potent) is -0.192. Same read-out and setting: next, TTGATATCATCTTTGGCCCGGC: -0.0024; TATCGTTACATAGAGAAGTGGG: 0.305.

TTAGAAAATGGAATCCAGCAGA returned a sensor-assay potency score (higher = more potent) of -0.0728. Same read-out and setting: under TTCTCTGAGCTGTTCATCGAAT stands -0.798. On the same count and under the same terms, next, ATAATGAACATTCCAAACCATG: -1.57; TAACACACAACTCAAAGGGAGT: -1.29; TACTGCTGTACAACACACCAAA: -0.883.

TTGTGGAATGTGTAGCCGCAGC had a sensor-assay potency score (higher = more potent) of -1.01. The same measure, in the same setting: next, TTGAAATTCAGGAACATTTTGA: -0.466.

As to TTCAGGAACATTTTGATTCTTC, the sensor-assay potency score (higher = more potent) is -0.0367.

The next test has as its target BDH2. Described as above. Conditions: shRNA.
Sequence TTAAAGAGAACATCAAGTCTCT returned a sensor-assay potency score (higher = more potent) of 0.782. For the sequence TAATATTGCCAGATTTCTGAGC, the sensor-assay potency score (higher = more potent) was -0.452.

Turning to TTTGTTTCTTCTTTGTGACATC, the sensor-assay potency score (higher = more potent) is -0.953. In turn, TTGATCATCAGGTACATGCTGC registered a sensor-assay potency score (higher = more potent) of 0.603. TTGGACTCATTAATGTCTGTGG showed a sensor-assay potency score (higher = more potent) of -0.0604. The same measure, in the same setting: next, TTGGTTGTGCTGTACACACATC: -1.05; TTCTTTCTTGTAGAGATGGCGT: -0.55. On the same count and under the same terms, next, TTCACAACTCCTTTGACGCTGG: 0.0987. On the same count and under the same terms, under TATTGCCAGATTTCTGAGCAAG stands -1.16; under AAACTGATCAATTTGTTTCTTC, 0.524. For TTCCATGATGGACAAAACCAGC, the sensor-assay potency score (higher = more potent) was -1.2. Still for that read-out and setting: under TTACATAAGCAGATTCATCAGA stands 0.11.

The next test has as its target BEST2. The test is described as above. Conditions: shRNA.
In turn, TAGCGCATGAGTGTGCGCCGGT yielded a sensor-assay potency score (higher = more potent) of -0.558.

Sequence TAAATCACAAGCTTCTCGAAGT displayed a sensor-assay potency score (higher = more potent) of -0.564. The same measure, in the same setting: next, ATAAATCACAAGCTTCTCGAAG: -0.809; AACTTCTTGCGCTCCTCGCGGG: -0.5; ATACATCTCGTCCACTGCCAGC: -1.42.

The sequence TTAAGGGCGCTGTTGTCGCGGA displayed a sensor-assay potency score (higher = more potent) of -1.06. Same read-out and setting: next, TTCAGGTTTTCAAACTTCTTGC: -0.208.

For TACGCTAATCCAGTCATAGTGA, the sensor-assay potency score (higher = more potent) was -0.195.

The record behind these values is the OligoGym collection.
Also: reference of the scale not given here.
